High-throughput results as filed in PubChem.
Most compounds without a hit are left out; they make up all but 2.9% or so of the library.
PME-1 primary: PME-1 inhibitors via competitive probe labeling, primary screen, biochemical, fluorescence polarization, FP-Rh probe, HTS. Protein phosphatase methylesterase 1 (Homo sapiens), Q9Y570. recombinant PME-1. inhibition, % at 5.9 µM. actives 0.53% (n = 320,000). AID 2130, 2009;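 active = inhibition above the campaign mean of all compounds plus 3 SD, cut at about 26% in these data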;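 also: competitive labeling of PME-1 active site by serine hydrolase directed probe; 0% = PME-1 with DMSO and 100% = wells lacking PME-1 enzyme; inhibitors block probe labeling so polarization falls and inhibition rises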
PAFAH1B3 inh: PAFAH1B3 enzyme inhibitors, primary screen, biochemical, fluorescence polarization, human | recombinant PAFAH1B3, FP-rhodamine probe | inhibition, % at 3.39 µM | actives 0.28% (n = 340,000);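 active = inhibition above the screen-wide average of all tested compounds plus 3 SD, cut at about 25% in these data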;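 also: 0% = enzyme with DMSO only and 100% = wells lacking PAFAH1B3 protein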
Target sequence (Q15102 whole entry, looked up): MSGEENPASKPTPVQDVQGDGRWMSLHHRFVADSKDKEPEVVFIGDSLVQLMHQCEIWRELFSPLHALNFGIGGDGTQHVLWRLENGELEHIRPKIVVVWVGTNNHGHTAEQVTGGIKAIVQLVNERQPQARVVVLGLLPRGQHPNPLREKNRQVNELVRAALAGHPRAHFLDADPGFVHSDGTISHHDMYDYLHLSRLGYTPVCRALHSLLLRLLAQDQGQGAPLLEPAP
Fam108B inh: mouse Fam108B serine hydrolase inhibitors, primary screen, counter-screen for RBBP9 inhibitor project, biochemical, fluorescence polarization | recombinant Fam108B, FP-Rh probe fluorescence polarization | inhibition, % at 9.51 µM | actives 0.33% (n = 300,000);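 active = inhibition above the screen mean inhibition plus 3 SD, computed separately per campaign, cut at about 18% in these data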;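 also: inhibitors lower polarization as less probe binds the enzyme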
PAFAH2 FP inh: PAFAH2 enzyme inhibitors, primary screen, biochemical, fluorescence polarization, human; Platelet-activating factor acetylhydrolase 2, cytoplasmic (Homo sapiens), Q99487; recombinant PAFAH2, FP-rhodamine activity probe; inhibition, % at 3.39 µM; actives 0.99% (n = 340,000);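 active = inhibition above the mean over all tested compounds plus 3 SD, cut at about 30% in these data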;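 also: inhibitors block probe labeling of enzyme so polarization drops; 0% = enzyme with DMSO and 100% = wells lacking PAFAH2 protein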
pPAFAH inh: pPAFAH enzyme inhibitors, primary screen, biochemical, fluorescence polarization, human. Platelet-activating factor acetylhydrolase (Homo sapiens), Q13093. recombinant pPAFAH, FP-rhodamine probe fluorescence polarization. inhibition, % at 3.39 µM. actives 1.5% (n = 330,000). AID 463082, 2010;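 active = inhibition above the mean inhibition across the screen plus 3 SD, cut at about 25% in these data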;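 also: inhibitors block binding of the rhodamine activity-based probe so polarization drops; 0% = enzyme with DMSO and 100% = wells lacking pPAFAH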
PAFAH1B2 FP inh: PAFAH1B2 enzyme inhibitors, primary screen, biochemical, fluorescence polarization, human | recombinant PAFAH1B2, FP-rhodamine activity probe | actives 1.2% (n = 340,000) | inhibition, % at 3.39 µM | Platelet-activating factor acetylhydrolase IB subunit alpha2 (Homo sapiens), P68402;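 active = inhibition above the mean of all tested compounds plus 3 SD, cut at about 24% in these data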;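 also: 0% = enzyme with DMSO and 100% = wells lacking PAFAH1B2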
Target sequence (P68402 whole entry, looked up): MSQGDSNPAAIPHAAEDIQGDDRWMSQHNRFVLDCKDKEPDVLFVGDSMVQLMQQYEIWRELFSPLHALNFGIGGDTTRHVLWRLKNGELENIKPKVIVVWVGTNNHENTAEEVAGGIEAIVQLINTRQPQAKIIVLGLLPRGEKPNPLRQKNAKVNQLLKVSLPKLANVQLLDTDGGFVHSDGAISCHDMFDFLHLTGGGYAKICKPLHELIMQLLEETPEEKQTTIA
An asterisk follows results filed as active; x = no result shown.

SMILES | PME-1 primary | PAFAH1B3 inh | Fam108B inh | PAFAH2 FP inh | pPAFAH inh | PAFAH1B2 FP inh
O=C(c1ccc(CS(=O)(=O)Cc2ccc(Cl)cc2)o1)N1CCCC1 | 1 | 6 | 7 | 8 | 26* | 1
CCOc1ccc(NS(=O)(=O)c2ccc(C(=O)NCCN3CCOCC3)cc2)cc1 | 0 | 4 | -3 | -1 | 32* | -2
Cc1cccc(CS(=O)(=O)Cc2ccc(C(=O)NCc3ccco3)o2)c1 | -5 | 3 | 5 | 3 | 25* | -6
O=C(O)c1ccc(NC2=C/C(=N/S(=O)(=O)c3ccccc3)c3ccccc3C2=O)cc1 | x | 63* | x | 48* | x | 30*
COc1cccc(NC(=O)CN(C)C(=O)c2cccc(NS(=O)(=O)c3ccc(Br)cc3)c2)c1 | x | 0 | x | 4 | x | 30*
CC(C)(C)OC(=O)C[C@@H]1C/C=C\C[C@H](CC(=O)N(CCO)Cc2ccccc2)C(=O)NC[C@@H](c2ccccc2)OC1=O | x | -6 | x | -11 | 0 | 6
O=C(OCC(=O)N1CCOCC1)c1ccc2c(c1)OCCO2 | -7 | 2 | 0 | 3 | 0 | -2
O=C(O)COc1ccccc1/C=N/NC(=O)c1cc(-c2ccc(F)cc2)nc2ccccc12 | -2 | 2 | -2 | 7 | 6 | -3
CC1CCCN(S(=O)(=O)c2ccc(Br)s2)C1 (stereo not drawn) | 8 | 2 | -2 | -1 | 2 | 10
COc1ccc2c(c1)O/C(=C\c1ccccc1C)C2=O | 8 | 4 | 1 | -8 | 27* | 2
COc1ccc(/C=N/NC(=O)c2ccc(-c3ccccc3)cc2)cc1O | -2 | -12 | 3 | -4 | 8 | -1
O=C(N/N=C/c1c(O)ccc2ccccc12)c1ccc(Br)o1 | 2 | 35* | 1 | 14 | 29* | 12
Cc1ccc(CSCCNC(=O)CCSc2ccccc2)cc1 | -8 | 0 | -6 | 4 | 12 | 41*
CCOC(=O)C1C(=O)N(C(=O)c2cncc(Br)c2)CC1c1ccccc1 (stereo not drawn) | 6 | 3 | 2 | 13 | 0 | 4
COc1cc(/C=C(\C#N)c2nc3ccc(C)cc3[nH]2)cc([N+](=O)[O-])c1O | x | 21 | x | 38* | x | 33*
CCN(CC)S(=O)(=O)c1ccc(N2CCOCC2)c(NC(=O)c2c3c(nc4ccccc24)CCC3)c1 | 2 | -3 | 1 | 17 | 26* | -6
CC(C)=CCC/C(C)=C/CNC(=O)CC1C[C@H](C(=O)N2CCCCC2)[C@@]2(C)c3[nH]c4ccccc4c3CCN2C1=O (stereo partly drawn) | x | 1 | x | 2 | 3 | -1
CC1CCCC(C)N1C(=O)Cn1nnc(-c2ccccc2)n1 (stereo not drawn) | 0 | 4 | -2 | -3 | 6 | 5
NS(=O)(=O)c1ccc(NC(=O)COC(=O)c2ccc([N+](=O)[O-])s2)cc1 | 8 | 30* | 5 | 43* | 33* | 12
Nc1c(C(=O)N/N=C/c2cccnc2)oc2nc(-c3ccco3)cc(-c3ccco3)c12 | 7 | x | 0 | x | 24 | x
CCOC(=O)C1C(C(=O)OCC)C1(c1ccccc1)c1ccccc1 (stereo not drawn) | -2 | 8 | 3 | -6 | 3 | 29*
O=C(Cn1nc(Cc2cccnc2)c2ccccc2c1=O)Nc1ccccc1F | -5 | 1 | -1 | 1 | 25* | 1
CC1CCCCN1CCCNC(=O)CN1C(=O)CSc2ccc(S(=O)(=O)N3CCOCC3)cc21 (stereo not drawn) | -4 | 7 | -6 | 3 | 4 | -4
